D2 ag-1 = agonists of human D2 dopamine receptor. 340,000 compounds, 0.53% hits. P14416. HEK293 T-REx D2 cells, calcium flux agonist mode. activation, % at 2 µM;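 active = activation over 3 SD above normal in the single-dose calcium agonist read, cut at about 30% in these data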; also: 0% is about no effect
Target sequence (P14416 whole entry, looked up): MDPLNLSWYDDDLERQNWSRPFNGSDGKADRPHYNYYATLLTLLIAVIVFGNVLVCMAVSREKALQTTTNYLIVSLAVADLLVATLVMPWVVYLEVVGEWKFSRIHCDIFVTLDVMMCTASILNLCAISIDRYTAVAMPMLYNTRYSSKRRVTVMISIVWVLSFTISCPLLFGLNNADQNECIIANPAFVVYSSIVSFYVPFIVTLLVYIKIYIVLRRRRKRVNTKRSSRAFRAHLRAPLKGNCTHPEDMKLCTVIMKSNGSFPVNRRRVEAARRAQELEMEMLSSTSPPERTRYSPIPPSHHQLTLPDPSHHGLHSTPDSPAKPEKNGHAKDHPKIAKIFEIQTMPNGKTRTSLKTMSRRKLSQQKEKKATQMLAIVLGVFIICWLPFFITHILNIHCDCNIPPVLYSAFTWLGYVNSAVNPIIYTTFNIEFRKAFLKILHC
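HEK293 Trex D2 cells, tetracycline-induced, o/n 30 C 5% CO2; no-wash Ca dye, RT 30–90 min; 10-cycle baseline, 23 nl cpd added, kinetic Ca read 180 s; agonist hits = positive Ca response.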
D2 PAM-1 = positive allosteric modulators of human D2 dopamine receptor; P14416; HEK293 T-REx D2, calcium flux, EC20 dopamine potentiation; potentiation, % at 10 µM; 340,000 compounds, 0.34% hits; AID 485347;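 active = potentiation over 3 SD above the plate norm, cut at about 30% in these data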; also: 0% is about no effect
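Primary screen. Calcium kinetics in induced HEK293 T-REx D2 cells: compound pre-addition 180 s, EC20 dopamine, 180 s more.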
D2 PAM-2 = positive allosteric modulators of human D2 dopamine receptor. potentiation, % (no concentration beside the values). 360,000 compounds, 0.23% hits. DiscoveRx D2 beta-arrestin cells, luminescence, 90 min; 100% = 57 uM dopamine signal; in the data active = potentiation above about 50%; inconclusive = mostly about 30% to 49%
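PathHunter D2 cells, attached overnight at 37 deg C, received compound in DMSO plus dopamine at EC20 (50 nM final) for 90 min at 37 deg C. Beta-arrestin recruitment was read as luminescence after 1 h with detection reagent at ambient temperature.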
D2 ag-2 = human D2 receptor agonism in beta-arrestin assay; P14416; DiscoveRx PathHunter D2 beta-arrestin, luminescence, 90 min; 100% = 57 uM dopamine signal; activation, % (test concentration not listed); 360,000 compounds, 0.084% hits; AID 624465; in the data active = activation above about 40%; inconclusive = between about 15% and that limit
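DiscoveRx PathHunter D2 beta-arrestin cells (2,100/well) attached overnight, then compound-stimulated 90 min at 37 C in HBSS/10 mM HEPES/0.1% Tween-20 buffer; beta-galactosidase complementation read by luminescence after 1 h at ambient temperature. Dopamine 57 uM final (EC100) as control.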
D2 antagonist = antagonizes the human D2 dopamine receptor. P14416. HEK293 TREx D2 cells, calcium flux, dopamine EC80. inhibition, % at 10 µM. 340,000 compounds, 2% hits; in the data active = inhibition above about 30%; inactive = below that, where a call was filed; also: 0% is about no effect
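HEK293 T-REx D2 cells, tet-induced, calcium dye no-wash. Cpd pintool add, 180 s kinetic, then EC80 DA, 180 s kinetic. Ca flux read.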
* = called active by the depositor. Most compounds without a hit are left out; they make up all but 2.4% or so of the library.

What do the screens show for `CC[C@@]12C(=O)N(c3cccc(Br)c3)C(=O)N1[C@H](c1ccc(Br)cc1)[C@@H]1C(=O)N(C(C)(C)C)C(=O)[C@@H]12`?
D2 ag-1: 1; D2 PAM-1: -5; D2 PAM-2: -7; D2 ag-2: -4; D2 antagonist: 32*

What do the screens show for `Cc1oc(-c2cccs2)nc1CN1CCC(c2ccccc2)CC1`?
D2 ag-1: 1; D2 PAM-1: -17; D2 PAM-2: -33; D2 ag-2: -4; D2 antagonist: 83*

Results for Cc1oc(-c2ccccc2F)nc1CN1CCC(C(=O)NCCc2ccccc2)CC1 ?
D2 ag-1: 2; D2 PAM-1: -6

How did CC1CCCN(C(=O)c2cc3c(=O)n(C)c4ccccc4c3s2)C1 (stereo not drawn) do in these assays?
D2 ag-1: 1; D2 PAM-1: 19

What do the screens show for `COc1ccc(NC(=O)c2ccc(-n3cncn3)c([N+](=O)[O-])c2)cc1OC`?
D2 ag-1: -1; D2 PAM-1: -2; D2 PAM-2: 13; D2 ag-2: 3; D2 antagonist: 35*

What do the screens show for `CCOC(=O)c1[nH]ncc1CN1CCCC(C(=O)c2ccc(OC)c(OC)c2)C1` (stereo not drawn)?
D2 PAM-2: -9; D2 ag-2: 1

Results for N#Cc1c(-c2ccco2)cc(-c2cccnc2)nc1N ?
D2 ag-1: 0; D2 PAM-1: 18; D2 PAM-2: 5; D2 ag-2: -1; D2 antagonist: -1

Results for O=C(Nc1ccc(F)cc1)C1CCN(c2nc3ccccc3n3cccc23)CC1 ?
D2 ag-1: 1; D2 PAM-1: -8

What do the screens show for `CCCC12CN3CC(C)(CN(C1)C31C(=O)Nc3ccc(C)cc31)C2=O` (stereo not drawn)?
D2 ag-1: -2; D2 PAM-1: -6; D2 PAM-2: 9; D2 ag-2: 0; D2 antagonist: -15

Results for O=C(Nc1nccs1)c1cccc(N2C(=O)c3cccc4c([N+](=O)[O-])ccc(c34)C2=O)c1 ?
D2 ag-1: 6; D2 PAM-1: 6; D2 PAM-2: 75*; D2 ag-2: 14; D2 antagonist: -1

How did OCCCNc1ncnc2sc3c(c12)CCN(Cc1ccccc1)C3 do in these assays?
D2 ag-1: 0; D2 PAM-1: -6; D2 PAM-2: -4; D2 ag-2: -5; D2 antagonist: -12

How did Cc1ccc(-c2nn(-c3ccccc3)cc2C(=O)NCCCN2CCOCC2)cc1 do in these assays?
D2 ag-1: 0; D2 PAM-1: -15; D2 PAM-2: -39; D2 ag-2: 7; D2 antagonist: 31*

How did O=C(Nc1ccc2c(c1)CCCN2C(=O)c1ccco1)c1cc([N+](=O)[O-])ccc1Cl do in these assays?
D2 ag-1: 0; D2 PAM-1: -1; D2 PAM-2: 56*; D2 ag-2: 7; D2 antagonist: 1

What do the screens show for `COc1ccc(/C=C/C(=O)Nc2ccccc2C(=O)N2CCCC2)cc1`?
D2 ag-1: 0; D2 PAM-1: 9; D2 PAM-2: 14; D2 ag-2: 1; D2 antagonist: -3

What do the screens show for `Cc1nn2c(C)c(C(=O)NCc3cccc(Br)c3)cnc2c1-c1ccccc1`?
D2 PAM-1: -8

How did COc1ccccc1N1CCN(CC(O)COc2ccc3c(c2)CCC3)CC1 (stereo not drawn) do in these assays?
D2 ag-1: 23; D2 PAM-1: -20; D2 PAM-2: -34; D2 ag-2: 2; D2 antagonist: 80*

What do the screens show for `Cc1ccc2c(c1)cc1c(=O)n(CC(=O)NC3CCCCC3)nc(C)n12`?
D2 ag-1: 0; D2 PAM-1: -4

How did Cc1nn2c(N3CCOCC3)cc(C(C)(C)C)nc2c1-c1ccc(Cl)cc1 do in these assays?
D2 ag-1: -1; D2 PAM-1: 2; D2 PAM-2: 5; D2 ag-2: -2; D2 antagonist: -6

Results for Cc1ccccc1CNC(=O)Nc1ccc(Cl)cc1 ?
D2 PAM-1: 1; D2 PAM-2: -3; D2 ag-2: 2

Results for COc1ccc(-n2c(=O)c3c(C)c(C)sc3n(CC(=O)NCc3ccc(C)cc3)c2=O)c(OC)c1 ?
D2 ag-1: 0; D2 PAM-1: 9

How did Cc1cccc(C(=O)O/N=C(\N)c2cccc([N+](=O)[O-])c2)c1 do in these assays?
D2 ag-1: 1; D2 PAM-1: 0; D2 PAM-2: 20; D2 ag-2: 15; D2 antagonist: -2

How did C=CCN(c1ccccc1)S(=O)(=O)c1cccc(C(=O)Nc2nnc(SCC)s2)c1 do in these assays?
D2 ag-1: 0; D2 PAM-1: -7; D2 PAM-2: 5; D2 ag-2: 1; D2 antagonist: 43*

How did COc1cc(NC(=O)C2CCN(S(=O)(=O)c3c(C)noc3/C=C/c3cccs3)CC2)cc(OC)c1 do in these assays?
D2 ag-1: 1; D2 PAM-1: -7

How did Cc1noc(C)c1S(=O)(=O)Nc1ccc2c(c1)C(=O)N([C@H](C)CO)C[C@H](C)[C@@H](CN(C)C(=O)CCCN(C)C)OCCCC[C@@H](C)O2 do in these assays?
D2 PAM-2: 0; D2 ag-2: -10

How did CCn1c(CC(=O)Nc2ccccc2Cl)nnc1SCC(=O)NC1CCCC1 do in these assays?
D2 ag-1: 0; D2 PAM-1: -2; D2 PAM-2: -8; D2 ag-2: -5; D2 antagonist: 34*

Results for N/C(=N\OC(=O)c1cccc(Br)c1)c1ccc(Br)cc1 ?
D2 ag-1: 0; D2 PAM-1: -5; D2 PAM-2: 100*; D2 ag-2: 13; D2 antagonist: 7

Results for CC(=O)c1c(-c2ccc(Cl)cc2Cl)noc1C ?
D2 ag-1: 0; D2 PAM-1: -11; D2 PAM-2: -8; D2 ag-2: -19; D2 antagonist: 30*

What do the screens show for `Clc1ccc(OCCSc2nnnn2C2CCCCC2)cc1`?
D2 ag-1: 0; D2 PAM-1: -7; D2 PAM-2: -12; D2 ag-2: -2; D2 antagonist: 34*

Results for Cc1ccc(CN2CCN(Cc3ccc(C)s3)CC2CCO)cc1 (stereo not drawn) ?
D2 ag-1: 1; D2 PAM-1: -23; D2 PAM-2: -2; D2 ag-2: -3; D2 antagonist: 69*

How did O=C(Cc1ccccc1)NC1CCN(Cc2ccccc2)CC1 do in these assays?
D2 ag-1: 1; D2 PAM-1: -27; D2 PAM-2: -20; D2 ag-2: -12; D2 antagonist: 36*

How did c1ccc2c(CC3=NCCN3)cccc2c1 do in these assays?
D2 ag-1: 14; D2 PAM-1: 22; D2 PAM-2: -20; D2 ag-2: -4; D2 antagonist: -5
